# Assay results: PubChem BioAssay (NCATS)
# Results filed as inconclusive are left out. A call without a number means that no potency is given here. For part of these data: Results with a measured potency or affinity are listed apart. Calls of active or inactive are those of the source.
# How the values were obtained:
# [1] = Ebola virus entry assay, green channel fluorescence
# [2] = Ebola virus entry assay, reporter ratio channel; AC50: Channel type: primary unless noted; outcome: Channel type: primary unless noted
# [3] = Ebola virus entry assay, blue channel (ratio component)
# [4] = qHTS assay for measurement of the activity of small molecule inhibitors on Zika virus induced Caspase-3 activity in human iPSC derived neural progenitor cells (hNPCs) (AID 1224857; active = well fitted curve in the direction sought with a large enough effect; an effect the other way counts as inactive or inconclusive; also: nearly all actives have a fitted effect of over 65% in size); settings: hNPCs ZIKV-induced caspase-3/7, Caspase-Glo luminescence, 6 h; series mostly up to 45.7 µM
# Outline: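 In medium with heparin 2 ug/ml and cyclopamine 2 uM, hNPCs (350 cells/well) received compound for one hour and then Zika virus at 2 FFU/cell; caspase activity was measured by Caspase-Glo 3/7 luminescence 6 h post-infection.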
# [5] = qHTS assay for measurement of the activity of small molecule inhibitors on Zika virus induced Caspase-3 activity in human astrocytoma cells (AID 1224859; active = well fitted curve in the direction sought with a large enough effect; an effect the other way counts as inactive or inconclusive); settings: SNB-19 ZIKV-induced caspase-3/7, luminescence, 6 h; series mostly up to 45.7 µM
# Outline: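 A cell-based luminescent caspase-3/7 assay used SNB-19 cells infected with ZIKV (2 FFU/cell) for 6 h following 1 h compound pretreatment.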
# [6] = Ebola virus entry reporter assay, green channel fluorescence
# [7] = Ebola virus entry cell assay, ratio channel
# [8] = High-throughput drug toxicity screening in the BPDCN cell line Gen2.2 (AID 1224824); settings: Gen2.2 BPDCN cells; at 45.8 µM (top of the series) unless noted;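 also: cells exposed to compounds for 48 h before reading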
# Outline: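 Gen2.2, 500 cells/well, phenol red-free RPMI/10% FBS/Pen-Strep; 48 h cpd, 37 °C/5% CO2; CTG lum, 15 min RT. Norm: DMSO = 100%, bortezomib 9.2 uM final = 0%.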
# [9] = High-throughput drug toxicity screening in the BPDCN cell line Cal-1 (AID 1224825); settings: Cal-1 BPDCN cell viability, qHTS; at 45.8 µM (top of the series) unless noted
# Outline: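 Exponentially growing Cal-1 cells, 500 per well in phenol red-free RPMI with 10% FBS, were exposed to compounds for 48 h at 37 °C, 5% CO2. Viability was read by CellTiter-Glo luminescence and normalised to DMSO (100%) and 9.2 uM bortezomib (0%).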
# [10] = qHTS Screen of the MIPE 4.0 Collection Against Ewings Sarcoma (EW8) (AID 1259255; active = well fitted curve in the direction sought with a large enough effect; an effect the other way counts as inactive or inconclusive; also: nearly all actives have a fitted effect of over 35% in size); settings: EW8 Ewing sarcoma viability, CellTiter-Glo, 48 h; series mostly up to 45.8 µM
# Outline: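 Measured: ATP luminescence (CellTiter-Glo) 10 min after reagent addition, following 48 h drug treatment. Relative luciferase units converted to percent activity, with no-cell wells as full and DMSO wells as zero inhibition.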
# [11] = qHTS assay to identify small molecule inhibitors of chordoma cells - UCH-1 (AID 1259355; active = well fitted curve in the direction sought with a large enough effect; an effect the other way counts as inactive or inconclusive; also: nearly all actives have a fitted effect of over 55% in size); settings: UCH-1 chordoma viability, CellTiter-Glo, 48 h, combination; series mostly up to 46.1 µM
# Outline: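 Luminescent ATP read-out (CellTiter-Glo, 30min at room temperature) measured viability of UCH-1 cells exposed for 48hr to test drugs at 15 concentrations, co-dosed with a five-agent combination of auranofin, camptothecin, doxorubicin, rubitecan and topotecan.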
# [12] = qHTS assay to identify small molecule inhibitors of chordoma cells - UCH-2 (AID 1259356; active = well fitted curve in the direction sought with a large enough effect; an effect the other way counts as inactive or inconclusive); settings: UCH-2 chordoma viability, CellTiter-Glo ATP luminescence, 48 h; series mostly up to 46.1 µM
# [13] = Immunotoxin (HA22) sensitization/mitigation study. Vehicle arm (PBS) (AID 1159510); settings: cancer cells viability with PBS vehicle (HA22 study); series mostly up to 46.1 µM; also: potency is read from the fitted curve at half-maximal effect
compound,measurement,setting,value
C=CCC1(C(C)CC)C(=O)NC(=O)NC1=O (stereo not given),outcome,[1],inactive
same,outcome,[2],inactive
same,outcome,[3],inactive
same,outcome,[4],inactive
same,outcome,[5],inactive
CC(=O)Oc1ccc(C)cc1,outcome,[1],inactive
same,outcome,[2],inactive
same,outcome,[3],inactive
O=C(O)c1[nH]n(-c2ccc(S(=O)(=O)O)cc2)c(=O)c1N=Nc1ccc(S(=O)(=O)O)cc1,outcome,[1],inactive
same,outcome,[2],inactive
same,outcome,[3],inactive
CC[N+](CC)(CC)CCOc1cccc(OCC[N+](CC)(CC)CC)c1OCC[N+](CC)(CC)CC,outcome,[1],inactive
same,outcome,[2],inactive
same,outcome,[3],inactive
CC[N+]1(CC)CCC(OC(=O)C(O)(c2ccccc2)c2ccccc2)C1 (stereo not given),outcome,[1],inactive
same,outcome,[2],inactive
same,outcome,[3],inactive
same,outcome,[4],inactive
same,outcome,[5],inactive
CC[C@H]1OC(=O)[C@H](C)[C@@H](O[C@H]2C[C@@](C)(OC)[C@@H](O)[C@H](C)O2)[C@H](C)[C@@H](O[C@@H]2O[C@H](C)C[C@H](N(C)C)[C@@H]2O)[C@](C)(O)C[C@@H](C)CN(C)[C@H](C)[C@@H](O)[C@]1(C)O,outcome,[1],inactive
same,outcome,[2],inactive [Channel type: confirmation]
same,outcome,[3],inactive
same,outcome,[6],inactive
same,AC50,[7],2.51 µM (active)
CCCOC(=O)c1cncn1C(C)c1ccccc1 (stereo not given),outcome,[1],inactive
same,outcome,[2],inactive
same,outcome,[3],inactive
same,outcome,[4],inactive
same,outcome,[5],inactive
C#CC(O)(C=CCl)CC (stereo not given),outcome,[1],inactive
same,outcome,[2],inactive
same,outcome,[3],inactive
same,outcome,[4],inactive
same,outcome,[5],inactive
O=C(O)/C=C\C(=O)O,outcome,[1],inactive
same,outcome,[2],inactive
same,outcome,[3],inactive
same,outcome,[4],inactive
COc1cc(CCN)cc(OC)c1OC,outcome,[1],inactive
same,outcome,[2],inactive
same,outcome,[3],inactive
same,outcome,[4],inactive
same,outcome,[5],inactive
C[C@]12CC[C@H]3[C@@H](CCC4=CC(=O)CC[C@@H]43)[C@@H]1CC[C@@H]2OC(=O)CCC1CCCCC1,outcome,[1],inactive
same,outcome,[2],inactive
same,outcome,[3],inactive
same,outcome,[4],inactive
same,outcome,[5],inactive
CCCCCCOc1ccccc1C(N)=O,outcome,[1],inactive
same,outcome,[2],inactive
same,outcome,[3],inactive
COc1ccc(C2CNC(=O)C2)cc1OC1CCCC1 (stereo not given),outcome,[1],inactive
same,outcome,[2],inactive
same,outcome,[3],inactive
CN1C(=O)CCS(=O)(=O)C1c1ccc(Cl)cc1 (stereo not given),outcome,[1],inactive
same,outcome,[2],inactive
same,outcome,[3],inactive
same,"cell viability, % of control (lower = more cytotoxic)",[8],143%
same,viability (% of control),[9],112%
same,outcome,[4],inactive
same,outcome,[5],inactive
same,outcome,[10],inactive
same,outcome,[11],inactive
same,outcome,[12],inactive
COc1cc2c(Nc3ccc(Br)cc3F)ncnc2cc1OCC1CCN(C)CC1,outcome,[1],inactive
same,outcome,[2],inactive
same,outcome,[3],inactive
same,Potency,[13],20.9 µM (active)
C[C@]12CC[C@H]3[C@@H](CCC4=CC(=O)CC[C@@H]43)[C@@H]1CC[C@@H]2OC(=O)CCc1ccco1,outcome,[1],inactive
same,outcome,[2],inactive
same,outcome,[3],inactive
same,outcome,[4],inactive
same,outcome,[5],inactive
CC1(C)O[C@@H]2C[C@H]3[C@@H]4CCC5=CC(=O)C=C[C@]5(C)[C@@]4(F)[C@@H](O)C[C@]3(C)[C@]2(C(=O)CO)O1,outcome,[1],inactive
same,outcome,[2],inactive
same,outcome,[3],inactive
C[C@@H]1CN(c2c(F)c(F)c3c(=O)c(C(=O)O)cn(C4CC4)c3c2F)C[C@H](C)N1,outcome,[1],inactive
same,outcome,[2],inactive
same,outcome,[3],inactive
O=C(CO)[C@@H](O)[C@H](O)[C@@H](O)CO,outcome,[1],inactive
same,outcome,[2],inactive
same,outcome,[3],inactive
C=CCc1ccc(O)c(OC)c1,outcome,[1],inactive
same,outcome,[2],inactive
same,outcome,[3],inactive
CCCC(=O)OCOC(=O)C1=C(C)NC(C)=C(C(=O)OC)C1c1cccc(Cl)c1Cl (stereo not given),outcome,[1],inactive
same,outcome,[2],inactive
same,outcome,[3],inactive
Cc1ccc2ccc(Cl)cc2n1,outcome,[1],inactive
same,outcome,[2],inactive
same,outcome,[3],inactive
CN(C)CCN(Cc1ccsc1)c1ccccn1,outcome,[1],inactive
same,outcome,[2],inactive
same,outcome,[3],inactive
COc1ccc2cccc(CCNC(C)=O)c2c1,outcome,[1],inactive
same,outcome,[2],inactive
same,outcome,[3],inactive
CN(CC1(C)CCCO1)S(=O)(=O)c1ccc(Cl)c(S(N)(=O)=O)c1 (stereo not given),outcome,[1],inactive
same,outcome,[2],inactive
same,outcome,[3],inactive
CC(C)(C)NCC(O)c1cc(O)cc(O)c1 (stereo not given),outcome,[1],inactive
same,outcome,[3],inactive
COC1CC(=C(c2cccs2)c2cccs2)C[N+](C)(C)C1 (stereo not given),outcome,[1],inactive
same,outcome,[2],inactive
same,outcome,[3],inactive
same,outcome,[4],inactive
same,outcome,[5],inactive
same,outcome,[11],inactive
same,outcome,[12],inactive
C[C@]12CCC(=O)C=C1CC[C@@H]1[C@@H]2CC[C@@]2(C)[C@H]1CC[C@]2(C)O,outcome,[1],inactive
same,outcome,[2],inactive
same,outcome,[3],inactive
same,outcome,[4],inactive
same,outcome,[5],inactive
COC(=O)C(Cl)C(=O)OC,outcome,[1],inactive
same,outcome,[2],inactive
same,outcome,[3],inactive
same,outcome,[5],inactive
O=c1oc2ccccc2c(O)c1Cc1c(O)c2ccccc2oc1=O,outcome,[1],inactive
same,outcome,[2],inactive
same,outcome,[3],inactive
same,outcome,[4],inactive
same,outcome,[5],inactive
same,outcome,[11],inactive
same,outcome,[12],inactive
C=C(C)[C@H]1CN[C@H](C(=O)O)[C@H]1CC(=O)O,outcome,[1],inactive
same,outcome,[2],inactive
same,outcome,[3],inactive
same,outcome,[5],inactive
same,outcome,[11],inactive
same,outcome,[12],inactive
O=C(Nc1ccc(Br)cc1)c1cc(Br)cc(Br)c1O,outcome,[1],inactive
same,outcome,[2],inactive
same,outcome,[3],inactive
same,outcome,[11],inactive
same,outcome,[12],inactive
O=C1c2ccccc2C(=O)c2ccccc21,outcome,[1],inactive
same,outcome,[2],inactive
same,outcome,[3],inactive
same,outcome,[4],inactive
same,outcome,[5],inactive
same,outcome,[11],inactive
same,outcome,[12],inactive
C[C@H](N)C(=O)c1ccccc1,outcome,[1],inactive
same,outcome,[2],inactive
same,outcome,[3],inactive
same,outcome,[5],inactive
CCC(C)C(C)(COC(N)=O)COC(N)=O (stereo not given),outcome,[1],inactive
same,outcome,[2],inactive
same,outcome,[3],inactive
same,outcome,[5],inactive
CCCCCCC(=O)CCCCCC/C=C/C[C@@H](O)[C@H](O)[C@@](N)(CO)C(=O)O,outcome,[1],inactive
same,outcome,[2],inactive
same,outcome,[3],inactive
same,outcome,[4],inactive
same,outcome,[5],inactive
same,outcome,[11],inactive
same,outcome,[12],inactive
Oc1ccc(Cl)cc1,outcome,[1],inactive
same,outcome,[2],inactive
same,outcome,[3],inactive
same,outcome,[4],inactive
same,outcome,[5],inactive
same,outcome,[11],inactive
same,outcome,[12],inactive
